Measurements from the supplement of paper PMC8728848.
Only a selection was taken, and the strongest signals are over-represented in it overall.

Key:
Assay in all cases: glycan array binding signal (z-score within array); higher = stronger binding
Details in all cases: glycan notation: IUPAC condensed, linker removed
Gal3S4S(b1-4)GlcNAc = target: Gal3S4S(b1-4)GlcNAc
How it was run: (§1)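 The binding signal is a Z-score computed within each array and averaged over linkers. Arrays of the same protein sequence at different concentrations or buffers were also averaged together. Data originate from 3228 arrays in the Consortium for Functional Glycomics database, kept only where the protein sequence was available.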

Gal4S(b1-4)GlcNAc = target: Gal4S(b1-4)GlcNAc
How it was run: as §1

[1] = target: GalNAc(b1-3)Gal(a1-4)Gal(b1-4)GlcNAc
How it was run: as §1

[2] = target: GalNAc3S(b1-4)[Fuc(a1-3)]GlcNAc
How it was run: as §1

GalNAc4S6S(b1-4)GlcNAc = target: GalNAc4S6S(b1-4)GlcNAc
How it was run: as §1

Glc(a1-4)Glc = target: Glc(a1-4)Glc
How it was run: as §1

GlcA(b1-3)GlcNAc = target: GlcA(b1-3)GlcNAc
How it was run: as §1

[3] = target: GlcNAc(a1-4)Gal(b1-4)GalNAc
How it was run: as §1

[4] = target: GlcNAc(a1-4)Gal(b1-4)GlcNAc(b1-3)Gal(b1-4)GlcNAc
How it was run: as §1

[5] = target: GlcNAc(b1-3)Gal(b1-4)GlcNAc(b1-3)Gal(b1-4)GlcNAc(b1-3)Gal(b1-4)GlcNAc(b1-2)Man(a1-3)[GlcNAc(b1-3)Gal(b1-4)GlcNAc(b1-3)Gal(b1-4)GlcNAc(b1-3)Gal(b1-4)GlcNAc(b1-2)Man(a1-6)]Man(b1-4)GlcNAc(b1-4)[Fuc(a1-6)]GlcNAc
How it was run: as §1

[6] = target: GlcNAc(b1-3)Gal(b1-4)GlcNAc(b1-3)Gal(b1-4)GlcNAc(b1-3)Gal(b1-4)GlcNAc(b1-3)Gal(b1-4)GlcNAc(b1-2)Man(a1-3)[GlcNAc(b1-3)Gal(b1-4)GlcNAc(b1-3)Gal(b1-4)GlcNAc(b1-3)Gal(b1-4)GlcNAc(b1-3)Gal(b1-4)GlcNAc(b1-2)Man(a1-6)]Man(b1-4)GlcNAc(b1-4)[Fuc(a1-6)]GlcNAc
How it was run: as §1

[7] = target: GlcNAc6S(b1-3)Gal(b1-4)GlcNAc
How it was run: as §1

[8] = target: Man(a1-3)[Man(a1-6)]Man(a1-6)[Man(a1-3)]Man(b1-4)GlcNAc(b1-4)GlcNAc
How it was run: as §1

[9] = target: Man(a1-3)[Man(a1-6)]Man(b1-4)GlcNAc(b1-4)GlcNAc
How it was run: as §1

[10] = target: Neu5Ac(a2-3)Gal(b1-3)GalNAc6S
How it was run: as §1

[11] = target: Neu5Ac(a2-3)Gal(b1-4)GlcNAc(b1-2)Man
How it was run: as §1

[12] = target: Neu5Ac(a2-3)Gal(b1-4)GlcNAc(b1-2)[Neu5Ac(a2-3)Gal(b1-4)GlcNAc(b1-4)]Man(a1-3)[GlcNAc(b1-4)][Neu5Ac(a2-3)Gal(b1-4)GlcNAc(b1-2)[Neu5Ac(a2-3)Gal(b1-4)GlcNAc(b1-6)]Man(a1-6)]Man(b1-4)GlcNAc(b1-4)GlcNAc
How it was run: as §1

[13] = target: Neu5Ac(a2-3)Gal(b1-4)GlcNAc(b1-2)[Neu5Ac(a2-3)Gal(b1-4)GlcNAc(b1-6)]Man(a1-6)[Neu5Ac(a2-3)Gal(b1-4)GlcNAc(b1-2)Man(a1-3)]Man(b1-4)GlcNAc(b1-4)GlcNAc
How it was run: as §1

[14] = target: Neu5Ac(a2-3)Gal(b1-4)GlcNAc(b1-6)GalNAc
How it was run: as §1

[15] = target: Neu5Ac(a2-6)Gal(b1-4)GlcNAc
How it was run: as §1

[16] = target: Neu5Ac(a2-6)Gal(b1-4)GlcNAc(b1-2)Man(a1-3)[Neu5Ac(a2-3)Gal(b1-4)GlcNAc(b1-2)Man(a1-6)]Man(b1-4)GlcNAc(b1-4)GlcNAc
How it was run: as §1

[17] = target: Neu5Ac(a2-6)Gal(b1-4)GlcNAc(b1-2)Man(a1-6)[Gal(b1-4)GlcNAc(b1-2)Man(a1-3)]Man(b1-4)GlcNAc(b1-4)GlcNAc
How it was run: as §1

[18] = target: Neu5Ac(a2-6)Gal(b1-4)GlcNAc(b1-3)Gal(b1-3)GlcNAc
How it was run: as §1

[19] = target: Neu5Ac(a2-6)GlcNAc(b1-4)GlcNAc(b1-4)GlcNAc
How it was run: as §1

[20] = target: Neu5Ac(a2-8)Neu5Ac(a2-8)Neu5Ac(a2-3)[GalNAc(b1-4)]Gal(b1-4)Glc
How it was run: as §1

B1: GS7807E-bfa-538-23-538 (Bacteroides fragilis) (protein)
chain: TDSFESFNTNEAGFDNDSKKQDFNYYGIPLGIIQQGIYFNYDWGSGKNWPFQTMQNLGADLFSGYVHDFNPFNEGKNNSTYYMMDGWNGSTWDNTYGYIMPEVQKSETINEKDNIGFFGITKILKVELMHRLSDLYGPIVYTQFGSKTGSTPDTQQEAYKAFFNDLDTGIAKIREYQKANPDIESFAKFDILMPQGKRTFSEWIRFANSLRLRLAVRIAMADSKLAVAEAQKALTDEEGLLEGNDEVVAVSTSSGYTNPFGEINKAWGEVFMNANMESLLVGYEDPRMEKYFDKATGSDATSLIDYKGTYKGIRQGTGFSHKNYNGHSKSTITQQTDAVLMTPAEVWFLRAEAALRGWSSESVKDCYEKGVKASFAQWGAAGAEAYLESDRKPSDYVDAFKAANNVKAVNTLTPKWDDAAGNEDKLGRIITQKWLAMFPEGGEAWAEQRRTGYPRLFPVLVNQSEGTVDTNLGPRRLNFFVGIKTTNPEQYTQLVNALGGIDNCGTRLWWDTGRNF
Gal3S4S(b1-4)GlcNAc
  glycan array binding signal (z-score): -0.693
Gal4S(b1-4)GlcNAc
  glycan array binding signal (z-score): -0.708
[1]
  glycan array binding signal (z-score): -0.246
[2]
  glycan array binding signal (z-score): 3.75
GalNAc4S6S(b1-4)GlcNAc
  glycan array binding signal (z-score): -0.65
Glc(a1-4)Glc
  glycan array binding signal (z-score): -0.685
GlcA(b1-3)GlcNAc
  glycan array binding signal (z-score): -0.585
[3]
  glycan array binding signal (z-score): -0.527
[4]
  glycan array binding signal (z-score): -0.642
[5]
  glycan array binding signal (z-score): -0.408
[6]
  glycan array binding signal (z-score): -0.491
[7]
  glycan array binding signal (z-score): 3.84
[8]
  glycan array binding signal (z-score): 3.45
[9]
  glycan array binding signal (z-score): -0.656
[10]
  glycan array binding signal (z-score): -0.669
[11]
  glycan array binding signal (z-score): 2.92
[12]
  glycan array binding signal (z-score): -0.734
[13]
  glycan array binding signal (z-score): 0.242
[14]
  glycan array binding signal (z-score): 0.432
[15]
  glycan array binding signal (z-score): -0.395
[16]
  glycan array binding signal (z-score): -0.678
[17]
  glycan array binding signal (z-score): 3.21
[18]
  glycan array binding signal (z-score): -0.187
[19]
  glycan array binding signal (z-score): -0.677
[20]
  glycan array binding signal (z-score): 2.93
